From PubChem BioAssay
Active and inactive are the calls of the source. Unless noted, how the calls were made is not given here.

How the values were obtained:
[1] = HepG2 liver cancer cell viability effects, profiling panel, resazurin fluorescence, 24 h, PK04 Diversity Set (AID 1172); details: higher = more signal
[2] = basal S. cerevisiae growth modulation, no modifier, primary screen, OD600, strain BY4716, 24 h, basal condition (AID 1173); details: OD600, 24 h, higher = more signal, called active from +8 up or from −8 down
[3] = MM1S myeloma cell viability, profiling panel, resazurin fluorescence, basal, 24 h, PK04 Diversity Set (AID 1174); details: higher = more signal, called active from +8 up or from −8 down;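 further: MM1S multiple myeloma cell line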
[4] = molecular target: Dihydroorotate dehydrogenase (quinone), mitochondrial (Plasmodium falciparum (isolate 3D7)) (UniProt Q08210); assay: PfDHODH enzyme inhibitors, primary screen, biochemical, C-terminal His tag, absorbance 600 nm (AID 1175); details: DCIP absorbance 600 nm, higher = more signal, called active from +8 up or from −8 down;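 further: recombinant parasite enzyme with a five histidine tag at its C terminus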
[5] = P. aeruginosa biofilm formation inhibitors, primary screen, strain PAO1, LB-PBS medium, absorbance 600 nm (AID 1176); details: P. aeruginosa PAO1 growth/biofilm, A600, 12 h; higher = more signal
[6] = S. cerevisiae RM11-1a growth modifiers, primary screen, strain RM11-1a, OD600, basal, 24 h (AID 1177); details: OD600, 24 h, higher = more signal, called active from +8 up or from −8 down;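 further: cultures grown under basal conditions with no added stressor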
[7] = E. coli acrAB mutant growth effects, primary screen, E. coli filamentation inducers, strain DRC39, OD650, 24 h (AID 1178); details: higher = more signal, called active from +8 up or from −8 down;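 further: growth measured as culture turbidity by optical density at 650 nm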
[8] = E. coli acrAB mutant growth effects, primary screen, E. coli filamentation inducers, strain DRC39, OD650, 48 h (AID 1179);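 further: screen aims at cell division blockers that make cells filament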; details: E. coli DRC39 delta-acrAB growth, higher = more signal, called active from +8 up or from −8 down
[9] = RPMI8226 myeloma cell viability, profiling panel, resazurin fluorescence, basal, 24 h, PK04 Diversity Set (AID 1180); details: higher = more signal;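 further: RPMI8826 multiple myeloma cell line at 5000 cells per well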
[10] = molecular target: E3 ubiquitin-protein ligase XIAP (Homo sapiens) (UniProt P98170); assay: XIAP binders, primary screen, biophysical, small-molecule microarray, fluorescence 635 nm (AID 1181); details: small-molecule microarray binding, higher = more signal;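 further: score merges 667 nm emission and signal to noise over triplicate slides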
[11] = test system: XIP peptide (Xip251-270) binding; assay: small-molecule binders of XIP peptide, primary screen, biochemical, small-molecule microarray, fluorescence 635/667 nm, 0.1 µg/mL protein (AID 1182); details: fluorescent protein binding, 635 nm, higher = more signal, called active from +8 up or from −8 down
XIP peptide (Xip251-270) = assay: small-molecule binders of XIP peptide, primary screen, biochemical, small-molecule microarray, fluorescence 635/667 nm, 0.5 µg/mL protein (AID 1183); details: small-molecule microarray binding, fluorescence 635 nm; higher = more signal
[12] = Plasmodium falciparum growth inhibition, primary screen, strain 3D7, DAPI fluorescence, 100 nL (AID 1184);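 further: parasites grown inside human red blood cells in medium with human serum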; details: P. falciparum 3D7 growth, 3 d, higher = more signal
[13] = molecular target: Homeobox protein Hox-A13 (Mus musculus) (UniProt Q62424); assay: inhibitors of HoxA13-DNA binding, primary screen, biochemical, fluorescence polarization, labeled oligonucleotide (AID 1185); details: 15 min, higher = more signal, called active from +8 up or from −8 down
[14] = inhibitors of hydroxyurea-induced Chk1 phosphorylation, primary screen, imaging, HeLa, phospho-Chk1 antibody, percent positive cells (AID 1186); details: hydroxyurea-induced phospho-Chk1 immunofluorescence imaging, higher = more signal
[15] = inhibitors of hydroxyurea-induced Chk1 phosphorylation, primary screen, imaging, HeLa, phospho-Chk1 nuclear intensity (AID 1187); details: hydroxyurea-induced phospho-Chk1 immunofluorescence imaging, higher = more signal

Homeobox protein Hox-A13 (Mus musculus), sequence (Q62424 whole entry, looked up): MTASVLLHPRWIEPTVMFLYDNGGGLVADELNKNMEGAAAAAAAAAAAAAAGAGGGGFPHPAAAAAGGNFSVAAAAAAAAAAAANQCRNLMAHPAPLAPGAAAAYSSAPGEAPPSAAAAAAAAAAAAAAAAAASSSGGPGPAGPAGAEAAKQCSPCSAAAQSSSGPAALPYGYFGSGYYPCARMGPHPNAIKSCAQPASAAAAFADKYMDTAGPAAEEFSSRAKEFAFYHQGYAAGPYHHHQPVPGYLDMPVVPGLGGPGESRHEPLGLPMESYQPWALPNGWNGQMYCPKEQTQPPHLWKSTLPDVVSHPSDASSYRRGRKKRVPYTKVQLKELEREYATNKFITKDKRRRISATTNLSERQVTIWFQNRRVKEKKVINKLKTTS
E3 ubiquitin-protein ligase XIAP (Homo sapiens), sequence (P98170 whole entry, looked up): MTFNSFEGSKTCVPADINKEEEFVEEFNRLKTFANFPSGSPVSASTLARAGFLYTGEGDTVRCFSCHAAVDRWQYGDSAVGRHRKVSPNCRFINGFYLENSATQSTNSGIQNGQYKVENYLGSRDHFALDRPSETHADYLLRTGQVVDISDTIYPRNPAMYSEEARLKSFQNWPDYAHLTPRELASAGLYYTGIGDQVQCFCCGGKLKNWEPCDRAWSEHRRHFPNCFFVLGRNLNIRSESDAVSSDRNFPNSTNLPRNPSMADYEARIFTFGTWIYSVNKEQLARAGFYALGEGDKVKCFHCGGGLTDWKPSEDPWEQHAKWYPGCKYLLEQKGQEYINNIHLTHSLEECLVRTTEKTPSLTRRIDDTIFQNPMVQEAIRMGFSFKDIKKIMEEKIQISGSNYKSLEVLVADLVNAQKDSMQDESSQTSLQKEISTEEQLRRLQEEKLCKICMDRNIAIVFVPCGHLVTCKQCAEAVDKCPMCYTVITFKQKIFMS
Dihydroorotate dehydrogenase (quinone), mitochondrial (Plasmodium falciparum (isolate 3D7)), sequence (Q08210 whole entry, looked up): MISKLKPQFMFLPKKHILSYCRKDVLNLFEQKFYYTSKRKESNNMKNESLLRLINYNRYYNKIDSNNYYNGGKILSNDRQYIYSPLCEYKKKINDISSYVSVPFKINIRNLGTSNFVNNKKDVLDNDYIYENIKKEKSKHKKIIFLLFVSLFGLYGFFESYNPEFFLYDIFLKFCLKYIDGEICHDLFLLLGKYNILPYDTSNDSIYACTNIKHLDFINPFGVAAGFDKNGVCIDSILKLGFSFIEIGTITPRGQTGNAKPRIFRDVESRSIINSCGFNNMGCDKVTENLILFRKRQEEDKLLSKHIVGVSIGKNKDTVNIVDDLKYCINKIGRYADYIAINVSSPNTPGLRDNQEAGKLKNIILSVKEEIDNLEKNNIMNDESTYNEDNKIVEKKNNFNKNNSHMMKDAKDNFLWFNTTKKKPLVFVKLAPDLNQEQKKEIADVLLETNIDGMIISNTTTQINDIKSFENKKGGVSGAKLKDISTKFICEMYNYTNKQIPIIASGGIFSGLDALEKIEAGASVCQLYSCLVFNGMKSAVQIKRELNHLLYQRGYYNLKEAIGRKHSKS

Structure (SMILES) | z-score [1] | z-score [2] | z-score [3] | composite z-score [4] | z-score [5] | z-score [6] | z-score [7] | z-score [8] | z-score [9] | composite z-score [10] | composite z-score [11] | composite z-score (XIP peptide (Xip251-270)) | z-score [12] | z-score [13] | z-score [14] | z-score [15]
Cc1ccc(S[C@]2(C(=O)NC3CC3)CC(=O)N(C(C)C)[C@@H]2c2ccc(CO)cc2I)cc1 | 0.0662 | -3.47 (inactive) | -2.29 (inactive) | -0.632 (inactive) | -0.227 (inactive) | -2.02 (inactive) | 0.741 (inactive) | 0.617 (inactive) | -2.37 | -0.02 | 0.717 (inactive) | 0.682 | -1.63 | -4.06 (inactive) | -0.248 (inactive) | -0.439 (inactive)
N#Cc1ccc(-c2cccc(=O)o2)cc1 | -0.518 | -0.923 (inactive) | 0.141 (inactive) | -0.578 (inactive) | 0.0767 (inactive) | 0.719 (inactive) | -1.1 (inactive) | -0.0301 (inactive) | -0.389 | -0.0085 | 0.37 (inactive) | -0.0086 | 0.944 | 0.108 (inactive) | 0.419 (inactive) | 0.674 (inactive)
CCCC[C@H]1C[C@@H]1[C@@H]1N(C(C)=O)[C@H](c2cccc(OC)c2)CC12CC2 | 0.527 | -6.41 (inactive) | 1.05 (inactive) | 0.348 (inactive) | -0.499 (inactive) | 0.52 (inactive) | -0.083 (inactive) | -0.791 (inactive) | 1.43 | -0.0416 | -0.233 (inactive) | -1.04 | -0.313 | -3.27 (inactive) | 0.368 (inactive) | 0.638 (inactive)
COCCCNC(=O)[C@@]1(Sc2ccc(C)cc2)CC(=O)N(Cc2ccccc2C(F)(F)F)[C@@H]1c1ccc(CO)cc1I | -1.07 | -2.19 (inactive) | -2.56 (inactive) | 0.0681 (inactive) | 0.0993 (inactive) | -1.2 (inactive) | -0.473 (inactive) | 0.0799 (inactive) | -2.75 | 0.419 | 0.814 (inactive) | -0.251 | -0.284 | -2.03 (inactive) | 0.26 (inactive) | 0.204 (inactive)
COc1ccc([Si](C)(C)[C@H]2[C@H](CC(=O)N3CCC[C@H]3CO)O[C@@]3(C(=O)N(Cc4ccc(N5CCCCC5=O)cc4)c4ccccc43)[C@@H]2C)cc1 | -0.369 | -0.0356 (inactive) | -0.563 (inactive) | -2.66 (inactive) | -0.012 (inactive) | 1.57 (inactive) | -0.18 (inactive) | -0.244 (inactive) | -0.171 | 0.197 | 0.214 (inactive) | 0.753 | -1.64 | -4.85 (inactive) | 0.268 (inactive) | 0.241 (inactive)
COCCCNC(=O)[C@@H]1c2ccccc2C(=O)N(Cc2ccc(OC(F)(F)F)cc2)[C@H]1c1ccc(CO)cc1 | 0.201 | 0 (inactive) | -0.148 (inactive) | 0.228 (inactive) | 0.801 (inactive) | -1.06 (inactive) | 0.454 (inactive) | -0.34 (inactive) | 0.116 | -0.219 | 0.16 (inactive) | 0.314 | 0.0414 | -3.51 (inactive) | -0.163 (inactive) | -0.368 (inactive)
C=CCC(OC(C)=O)[C@@H]1[C@@H](N(Cc2cccc3ccccc23)C(=O)c2ccc(-c3ccccc3)cc2)c2cc(OCCCO)ccc2N1C(=O)Cc1ccc2ccccc2c1 (some centres undefined) | 0.236 | 0.716 (inactive) | 0.331 (inactive) | -0.0628 (inactive) | 0.444 (inactive) | -0.368 (inactive) | -0.416 (inactive) | -0.236 (inactive) | 0.193 | -0.179 | -0.419 (inactive) | -0.347 | 0.0788 | -0.896 (inactive) | 0.547 (inactive) | 0.582 (inactive)
CC(C)=CCCC(C)=CC(O)C1C=CC2C(=O)NC(=O)C2N1Nc1ccc(Cl)cc1Cl (centres undefined) | -1.66 | -4.77 (inactive) | -1.56 (inactive) | 0.112 (inactive) | 1.01 (inactive) | 0.432 (inactive) | -0.0552 (inactive) | -0.797 (inactive) | -1.73 | -0.0326 | 0.323 (inactive) | 0.171 | 0.812 | -3.59 (inactive) | 1.39 (inactive) | 0.848 (inactive)
Cc1ccc(S[C@]2(C(=O)NCC(F)(F)F)CC(=O)N(Cc3ccccc3C(F)(F)F)[C@@H]2c2ccc(CO)cc2)cc1 | -0.12 | 0.0386 (inactive) | -0.383 (inactive) | -0.631 (inactive) | 0.568 (inactive) | -0.404 (inactive) | 0.334 (inactive) | 0.2 (inactive) | -0.754 | 0.0256 | 0.859 (inactive) | 0.843 | 0.186 | -1.74 (inactive) | 0.145 (inactive) | 0.518 (inactive)
